In PubChem BioAssay AID463173 (ICCB-Longwood Screening Facility, Harvard Medical School, 2010) one finds survival data, which are given here for 92 compounds.

In all, about 52,000 compounds went through this assay and about 4,300 (8.3%) were called active. Cut-off read from the data, not from the text of the source: active = survival mostly below about 52% (no sharp cut-off); inactive = mostly above about 56%. This excerpt belongs to a sample that is enriched for actives.

This assay has as its system DeltatarO mutant. Description: growth inhibition of S. aureus wild type versus tarO mutant, primary screen, teichoic acid synthesis inhibitors, RN4220, OD600 (AID 463173). The settings on record: OD600, 18 h, active compounds read low, screened at 18.75 µg/mL (by protocol).
`CC(=O)Nc1cc(-c2nc3ccccc3s2)ccc1C`: the survival was 83% (inactive).

With `CCCCOc1ccc(C2C(C(=O)Nc3ccccc3OC)=C(C)Nc3nnnn32)cc1OC` (configuration not stated), the survival is 85% (inactive). As to `O=C(NCc1ccc2c(c1)OCO2)c1ccc2c(c1)N(Cc1c(F)cccc1Cl)C(=O)c1ccccc1S2`, the survival was 86% (inactive). `CCOC(=O)c1c(NC(=O)c2cc3ccccc3c(=O)o2)sc2c1CCC(C(C)(C)C)C2` (configuration not stated): the survival is 53% (inactive). The figure for `CCOC(=O)c1c(C)[nH]c(C)c1S(=O)(=O)NCC(=O)N1CCN(c2ccccc2OC)CC1` is 102% (inactive); for `COc1ccc(-c2nc(-c3ccccc3)c(-c3ccc(F)cc3)[nH]2)c(OC)c1C` it is 5% (active). As for `CC(=O)c1ccc(N2CCN(S(=O)(=O)c3cc(-c4onc(C)c4C)ccc3C)CC2)cc1`, the figure is 84% (inactive); as for `O=S(=O)(c1ccc(-c2csc(=Nc3ccc(OC(F)(F)Cl)cc3)n2CCCO)cc1)N1CCCC1`, 159% (inactive). Turning to `CCOC(=O)c1cccc(NC(=O)NCc2cccn2Cc2ccccc2)c1`, the survival was 119% (inactive). For `Cc1cc(-c2ccc(C)c(S(=O)(=O)NCc3cccs3)c2)on1`, the survival was 72% (inactive). As to `COC(=O)c1cc2sc(C)cc2n1Cc1ccc(Br)cc1F`, the survival was 89% (inactive). On to `O=C(CCS(=O)(=O)c1nc(-c2ccc3c(c2)OCO3)cc(C(F)(F)F)n1)Nc1ccc(F)c(Cl)c1`, for which the survival was 23% (active). Take `Cc1cc(OCC(=O)Nc2cc(-c3nc4ncccc4o3)ccc2C)ccc1Cl`: the survival was 50% (inactive). As to `CCOC(=O)CC1c2cc(OCC)c(OCC)cc2CCN1C(=O)Nc1cccc(Cl)c1` (configuration not stated), the survival is 41% (active). As for `COc1ccc(NC(=O)c2cc(-c3ccccc3F)no2)cc1`, the survival is 78% (inactive). As for `CCC1(CC)Cc2ccccc2-c2nc(NCCCO)[nH]c(=O)c21`, the survival was 82% (inactive). `CCCc1c(O)nc(SCC(=O)N2CCCCC2)[nH]c1=O`: the survival was 69% (inactive). `Cc1cc(C)cc(OCC(=O)Nc2cccc3cccnc23)c1`: the survival is 73% (inactive). The figure for `COc1cccc(-c2noc(COc3ccccc3Cl)n2)c1` is 81% (inactive).

`COc1ccc(-c2nc(CSCC(=O)N3CCN(c4ccccc4F)CC3)c(C)o2)cc1`: the survival is 35% (active). For the compound `Cc1cc(C)cc(NC(=O)CN(c2cc(C(F)(F)F)ccc2Cl)S(=O)(=O)c2ccccc2)c1`, the survival is 79% (inactive). In the case of `CSc1ccc(CCNC(=O)C2CCN(c3ncnc4c3nc3n4CCCCC3)CC2)cc1`, the survival was 79% (inactive). Regarding `CCOC(=O)N1CCN(C(=O)CN(c2cc(C)ccc2OC)S(=O)(=O)c2ccc(C)cc2)CC1`, the survival was 87% (inactive). Regarding `CC(NCc1ccc2c(c1)n(C)c(=O)n2C)c1ccccc1` (configuration not stated), the survival was 94% (inactive). Regarding `CCOc1ccc2c(c1)c(=O)c(C(=O)c1ccccc1)cn2Cc1ccccc1`, the survival is 87% (inactive). Take `CCOc1ccc(C(=O)Nc2ccc(OCc3cc(=O)n4cccc(C)c4n3)cc2)cc1`: the survival was 55% (inactive). As for `CCOC(=O)c1cc2c(=O)n3ccccc3nc2n(CC(C)C)c1=NC(=O)C(C)Oc1ccccc1` (configuration not stated), the survival is 165% (inactive).

In the case of `COc1ccc(NC(=O)CSC2=Nc3ccccc3C3=NC(CC(=O)NCc4ccc(F)cc4)C(=O)N23)cc1` (configuration not stated), the survival was 55% (inactive).

`Cc1ccc(S(=O)(=O)N2CCCc3cc(NC(=O)c4c(F)cccc4F)ccc32)cc1`: the survival is 73% (inactive). As to `CCN(CC)S(=O)(=O)c1nnc(NC(=O)c2ccccc2Cl)s1`, the survival is 70% (inactive). On to `COc1ccc(-n2cnc3cc(C(=O)NCCC4=CCCCC4)ccc32)cc1`, for which the survival was 75% (inactive).

`CCOc1cccc(CNc2ccc(O)cc2)c1OCc1ccccc1Cl`: the survival is 68% (inactive). With `O=C(CCn1c(=O)c2cccn2c2ccc(F)cc21)NCCc1ccc(Cl)cc1`, the survival was 50% (inactive). In the case of `O=C(NCc1ccccc1)C1CCN(S(=O)(=O)Cc2ccccc2)CC1`, the survival is 98% (inactive). As for `Cc1cc(F)ccc1NC(=O)CCS(=O)(=O)c1ccc2c(c1)CC(C)N2C(=O)C1CC1` (configuration not stated), the survival was 81% (inactive). As for `COc1ccc(N2CCN(C(=O)c3ccc(NC(=O)c4nsc5ccccc45)cc3)CC2)cc1`, the figure is 84% (inactive); as for `Cc1cc(C)cc(N2C(=O)CS(=O)(=O)C23C(=O)N(Cc2ccccc2)c2ccccc23)c1` (configuration not stated), 82% (inactive); as for `CCOc1ccccc1CNC(=O)C1CCN(S(=O)(=O)c2ccc3[nH]c(=O)ccc3c2)CC1`, 25% (active). For the compound `Cc1cc(N2CCN(C)CC2)nc2ccc(NC(=O)c3ccccc3F)cc12`, the survival is 122% (inactive). In the case of `CCCCc1c(C)nc2c(-c3ccc(OC)cc3)c(C)[nH]n2c1=O`, the survival was 7% (active).

In the case of `O=C(NCc1ccc(F)cc1)c1cnc(N2CCOCC2)c2ccccc12`, the survival is 95% (inactive).

As to `CCOCCCNC(=O)CN1C(=O)COc2ccc(S(=O)(=O)N3CCCCCC3)cc21`, the survival was 81% (inactive). The figure for `CC(=NC1CC1)C1=C(O)c2ccccc2C1=O` is 92% (inactive); for `CCOC(=O)c1c(C)[nH]c(CCC(=O)NCCCN2CCN(c3ccccc3F)CC2)c1C` it is 83% (inactive); for `CC(C)(C)NC(=O)CN1CCC(n2nnc3cc(F)ccc32)CC1` it is 93% (inactive).

In the case of `Cc1ccc(-c2nn3c(=O)cc(CN4CCN(C(=O)/C=C/c5ccccc5)CC4)nc3s2)cc1`, the survival is 68% (inactive). For the compound `CCc1nc2c(cnn2-c2ccccc2)c(=O)n1-c1ccc(Br)cc1`, the survival was 86% (inactive). For the compound `O=C(NCc1ccco1)c1ccc2c(c1)N(Cc1ccc(Cl)cc1)C(=O)c1ccccc1S2(=O)=O`, the survival is 89% (inactive). On to `Cc1ccc(CN2c3ccccc3-c3nc(SCC(=O)NCc4ccccc4)ncc3S2(=O)=O)cc1`, for which the survival is 17% (active). With `COc1cccc(-n2c(-c3ccc(C)cc3)cc3c2CC(C)(C)CC3=O)c1`, the survival was 18% (active). The figure for `Cc1ccccc1Nc1c(-c2cccs2)nc2cccc(C)n12` is 63% (inactive); for `Cc1cc(C)cc(NC(=O)C2CCN(S(=O)(=O)c3cn(C)cn3)CC2)c1` it is 98% (inactive); for `O=C(CSc1nnnn1C1CCCC1)c1ccc2c(c1)OCCO2` it is 70% (active). Take `CCOc1ccc(S(=O)(=O)Nc2ccc3oc4c(c3c2)CC(C)CC4)cc1` (configuration not stated): the survival is 44% (inactive). As for `COc1cc(Cl)c(C)cc1NC(=O)Cn1ncc2c3ccccc3n(Cc3ccccc3)c2c1=O`, the figure is 83% (inactive); as for `COc1cccc(/C=C/c2nc(C#N)c(NC3CCCCC3)o2)c1`, 69% (inactive).

On to `CC(C)(C)OC(=O)N1CCC(c2nnc(SCc3cccc(Cl)c3)o2)CC1`, for which the survival is 1% (active). Turning to `Cc1cccc(C)c1OCc1cc(=O)n2c3c(sc2n1)CCCC3`, the survival is -17% (active). The figure for `CCOCCCNC(=O)c1cc2c(=O)n(C)c3ccccc3c2n1C` is 86% (inactive); for `CCc1ccc(NC(=O)Cn2c(-c3cncs3)nc3ccccc32)cc1` it is 59% (inactive); for `O=C(CSc1ncc(-c2ccccc2)[nH]1)Nc1cccc(Br)c1` it is 9% (active). Consider `CC(C)OCCCNC(=O)CCCn1c(SCC(N)=O)nc2c(sc3ccccc32)c1=O`, for which the survival is 88% (inactive). With `CCc1nn(CC(=O)NC(C)CC)c(=O)c2cc3c(OC)cccc3n12` (configuration not stated), the survival was 128% (inactive). In the case of `CCOc1ccc(CNCCCSc2nnnn2C)cc1OC`, the survival is 74% (inactive). The figure for `COC(=O)c1sccc1S(=O)(=O)N(CC(=O)NCc1ccc(C)cc1)c1ccc(C)c(C)c1` is 68% (inactive); for `Cc1ccc(-n2nnnc2CNC(=O)c2cc(C(F)(F)F)cc(C(F)(F)F)c2)cc1C` it is 0% (active); for `Cn1c(=O)c2c(nc(NCc3ccccc3)n2Cc2ccccc2Cl)n(C)c1=O` it is 58% (inactive). Turning to `CC1=C(C(=O)NCc2ccc(Cl)cc2)C2(CCC(C)CC2)OC1=O` (configuration not stated), the survival was 86% (inactive). Regarding `CCCCCOC(=O)c1ccc(Nc2nc(C(=O)OCC)nc3ccccc23)cc1`, the survival is 60% (inactive). As to `CCOc1ccc(CCNC(=O)c2ccc(C)c(-n3c(C)nc4cccnc43)c2)cc1OCC`, the survival was 101% (inactive). For the compound `CC(C)CCn1c(/C=C/c2ccccc2)nc2ccccc21`, the survival is -1% (active).

With `CN(C)c1ccc(C(CNS(=O)(=O)c2ccc(Br)cc2)N2CCOCC2)cc1` (configuration not stated), the survival is 74% (inactive). Regarding `Cc1cc(C)cc(NS(=O)(=O)c2ccc3[nH]cc(C(=O)N(C)Cc4ccccc4)c(=O)c3c2)c1`, the survival was 102% (inactive). For `O=C(O)c1c(-c2ccccc2)oc2ccc(OCc3ccc(Cl)c(Cl)c3)cc12`, the survival was -1% (active). As for `O=C(CC1Nc2ccccc2NC1=O)Nc1cccc2ccccc12` (configuration not stated), the survival is 93% (inactive).

As for `CC(=O)Nc1c(C)nn(-c2ccccc2)c1N1CCC(C(=O)NCc2cccc(Cl)c2)CC1`, the survival was 84% (inactive).

For `CCn1c(=O)cc(SCC(=O)NCCc2cc(OC)ccc2OC)c2ccccc21`, the survival was 61% (inactive). The figure for `CCOc1cc(Cn2c(-c3ccc(O)c(OCC)c3)nc3ccccc32)ccc1O` is 73% (inactive). The figure for `CCOc1ccc(NC(=O)Cn2c(CCC(=O)O)ccc2-c2ccc(C)cc2)cc1` is 65% (inactive); for `CC1=C(c2ccc(C(C)C)cc2)S(=O)(=O)N=C1N1CCC(C(=O)NCc2ccco2)CC1` it is 79% (inactive). Turning to `CCOc1ccccc1N1CC(c2nc3ccccc3n2CCCOc2ccc(OC)cc2)CC1=O` (configuration not stated), the survival was 78% (inactive). The figure for `Cc1ccc(NC(=O)CSc2cn(CC(=O)N3CCCC3)c3ccccc23)cc1Cl` is 84% (inactive); for `CCc1nc2cccnc2n1-c1ccc(CC(=O)Nc2cccc(C)c2C)cc1` it is 81% (inactive). Take `O=C(Nc1ccc(Cl)cc1Cl)c1cc(S(=O)(=O)N2CCN(c3ccccc3F)CC2)ccc1F`: the survival is 102% (inactive).

For `CCCC(=O)C1=C(c2ccc(C)cc2)N(C(=O)CCC)n2cnnc2S1`, the survival was 130% (inactive). Regarding `Cc1ccc(C)c(OCCn2cc(C(=O)c3ccco3)c3ccccc32)c1`, the survival is 104% (inactive). On to `CCOC(=O)c1cnc2c(C)c(Cl)ccc2c1Nc1ccc(N2CCOCC2)cc1`, for which the survival is 43% (inactive). Consider `COc1cccc(N2CCN(C(=O)Cn3c(-c4cccs4)cc4ccccc43)CC2)c1`, for which the survival was 104% (inactive). With `COc1ccccc1NC(=O)c1cc(=O)c2ccc(C)c(C)c2o1`, the survival was 41% (active). Consider `COc1cccc(Oc2nc(C)nc3c2oc2ccccc23)c1`, for which the survival was 25% (active). As to `COCCCNc1c2c(nc3ccccc13)CCC2`, the survival was 125% (inactive). Consider `CCOc1ccc2nc3c(cc2c1)CN(CCO)C(=Nc1cccc(OC)c1)S3`, for which the survival was 47% (active).
